For part of these data: Potency and affinity values are given separately. This is one part of the list. Records with an inconclusive call do not appear. Calls of active or inactive are those of the source. Unless noted, no rule for the calls is given here.

The source of these data is PubChem BioAssay.

A short description of test [1]: Ring1 de-repression measured by qPCR – cell-based, mouse ESC, RT-qPCR, cherry-pick, esBAF inhibitor project, confirmation (AID 743176;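 active = Ring1 gene expression raised more than 2-fold over untreated cells in both replicates at either tested dose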;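 also: Ring1 transcript normalised to actin housekeeping signal by TaqMan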). The following applies: mouse ESC E14, Ring1 mRNA RT-qPCR fold change, stronger effect = higher value.
A short description of test [2]: Fgf4 repression measured by qPCR – cell-based, mouse ESC, RT-qPCR, cherry-pick, esBAF inhibitor project, confirmation (AID 743177;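 active = Fgf4 expression under 0.8 fold of control in both repeat measurements at one or both tested doses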;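 also: Fgf4 transcript normalised to actin in duplex TaqMan qPCR; cells exposed to compound for 24 h before lysis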). The following applies: mouse ESC E14, Fgf4 mRNA qPCR fold change, stronger effect = lower value. A general note: Quantitative PCR measures a nucleic acid by following its amplification.
The nature of test [3]: Bmi1 mRNA increase in mouse ESCs – cell-based, RT-qPCR, mouse ESC, single point, cherry-pick, confirmation (AID 743180;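 active = Bmi1 expression fold change above 6 at either tested concentration, seen in replicate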;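 also: higher fold means more Bmi1 de-repression and stronger esBAF inhibition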). Particulars: mouse ESC E14, Bmi1 mRNA qPCR fold, stronger effect = higher value.
Test [4] can be described thus: viability loss in A549 cells – cell-based, plate reader, single point, cherry-pick, cytotoxicity control (AID 743188). The following applies: at 25 µM.
Test [5] is described as follows: viability loss in HepG2 cells – cell-based, plate reader, single point, cherry-pick, cytotoxicity control (AID 743189; in the data active = activity change below about -50%). The following applies: at 25 µM, stronger effect = lower value.
Test [6] can be described thus: viability loss in HEK293 cells – cell-based, plate reader, single point, cherry-pick, cytotoxicity control (AID 743190; in the data active = activity change below about -38%, passing the limit was not always enough). Particulars: at 25 µM.
Test [7] can be described thus: A549 cell cytotoxicity, dose response, cytotoxicity control, plate reader, cherry-pick, antagonist series (AID 743412).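 Also: 0% = neutral control wells and -100% = positive control wells.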 The following applies: series mostly up to 26 µM.

In the case of `COC(=O)/C(=C1\Oc2ccc(C(C)(C)C)cc2S1)C(F)(F)F`, the fold change in test [1] (Ring1 fold increase, at 7 µM) is 1.4; in test [1] (at 33 µM), 1.09 (inactive); in test [3] (Bmi1 de-repression, at 7 µM), 1.51; in test [3] (at 33 µM) it was 1.42 (inactive). Moreover, the Fgf4 expression fold change in test [2] (Fgf4 expression, at 7 µM) was 1.06; in test [2] (at 33 µM) it was 0.881 (inactive). In addition, the cell viability change % (negative = cytotoxic) in test [4] was -9.79% (inactive). For the same molecule, the activity change, negative = inhibition is -31.4% (inactive) in test [5] and 0.258% (inactive) in test [6].

Regarding `COc1cccc(-c2cc(C(=O)Nc3cccc(O)c3)no2)c1`, in test [7], the outcome was inactive.

With `COc1ccc(Nc2ccc3ccccc3c2)cc1`, the fold change is 1.4 in test [1] (Ring1 fold increase, at 7 µM); 1.14 (inactive) in test [1] (at 33 µM); 1.37 in test [3] (Bmi1 de-repression, at 7 µM); 2.11 (inactive) in test [3] (at 33 µM). Also, the cell viability change % (negative = cytotoxic) in test [4] is -5.46% (inactive). Besides, the activity change, negative = inhibition is 10% (inactive) in test [5] and -0.0365% (inactive) in test [6].

Take `Cc1ccc(-c2nnc(Nc3ccccc3)o2)cc1`: the molecule was classed as inactive in test [7].

With `Cc1cc(Cl)nc(NC(=O)Nc2cccc(Cl)c2)n1`, the fold change in test [1] (Ring1 fold increase, at 7 µM) is 1.34; in test [1] (at 33 µM), 1.28 (inactive); in test [3] (Bmi1 de-repression, at 7 µM), 1.61; in test [3] (at 33 µM) it was 1.24 (inactive). In addition, the Fgf4 expression fold change in test [2] (Fgf4 expression, at 7 µM) is 0.987; in test [2] (at 33 µM), 1.08 (inactive). Also, the cell viability change % (negative = cytotoxic) in test [4] was -1.39% (inactive). Also, the activity change, negative = inhibition in test [5] is -22.4% (inactive); in test [6] it was 1.81% (inactive).

`O=C(CCNC(=O)c1ccccc1)Nc1nc2ccccc2s1`: the fold change in test [1] (Ring1 fold increase, at 7 µM) was 1.2; in test [1] (at 33 µM), 0.581 (inactive); in test [3] (Bmi1 de-repression, at 7 µM) it was 1.36; in test [3] (at 33 µM), 1.77 (inactive). Further, the Fgf4 expression fold change in test [2] (Fgf4 expression, at 7 µM) was 0.839; in test [2] (at 33 µM), 0.653 (active). In addition, the cell viability change % (negative = cytotoxic) in test [4] was -14% (inactive). The activity change, negative = inhibition in test [5] is 11.7% (inactive); in test [6], -12.3% (inactive).

Turning to `O=C(Nc1cccnc1Cl)c1cc(-c2ccccc2O)on1`, the fold change was 1.22 in test [1] (Ring1 fold increase, at 7 µM); 1 (inactive) in test [1] (at 33 µM); 1.07 in test [3] (Bmi1 de-repression, at 7 µM); 1.14 (inactive) in test [3] (at 33 µM). Further, the Fgf4 expression fold change in test [2] (Fgf4 expression, at 7 µM) was 1.2; in test [2] (at 33 µM), 1.05 (inactive). Besides, the cell viability change % (negative = cytotoxic) in test [4] is -9.75% (inactive). Besides, the activity change, negative = inhibition in test [5] is -4.96% (inactive); in test [6] it was -13.7% (inactive).

Consider `O=C(CN1C(=O)c2ccccc2S1(=O)=O)Nc1ncc(Cl)cc1Cl`, for which the molecule was called inactive in test [7].

Take `COc1ccc(NC(=O)Nc2cccc([N+](=O)[O-])c2)cc1Cl`: the molecule was classed as inactive in test [7].

Take `CC(Cc1cccs1)NC(=O)c1cccc(Cl)c1` (stereo unspecified): the fold change in test [1] (Ring1 fold increase, at 7 µM) was 1.11; in test [1] (at 33 µM), 1.07 (inactive); in test [3] (Bmi1 de-repression, at 7 µM), 1.36; in test [3] (at 33 µM), 1.53 (inactive). The Fgf4 expression fold change in test [2] (Fgf4 expression, at 7 µM) was 1.02; in test [2] (at 33 µM), 1.08 (inactive). The cell viability change % (negative = cytotoxic) in test [4] is -16% (inactive). The figures for the activity change, negative = inhibition in test [5] and in test [6] were -51.2% (active) and -22.2% (inactive), respectively.

With `COc1ccc(/C=N/OCc2ccccc2C#N)c(OC)c1`, the fold change in test [1] (Ring1 fold increase, at 7 µM) is 1.08; in test [1] (at 33 µM), 0.981 (inactive); in test [3] (Bmi1 de-repression, at 7 µM) it was 1.34; in test [3] (at 33 µM), 1.44 (inactive). The cell viability change % (negative = cytotoxic) in test [4] is -7.58% (inactive). The activity change, negative = inhibition is -31.8% (inactive) in test [5] and -7.24% (inactive) in test [6].

As for `Cc1ccc(-c2nc(COC(=O)c3c(C)noc3C)cs2)cc1`, the fold change is 1.44 in test [1] (Ring1 fold increase, at 7 µM); 1.18 (inactive) in test [1] (at 33 µM); 1.56 in test [3] (Bmi1 de-repression, at 7 µM); 1.73 (inactive) in test [3] (at 33 µM). The Fgf4 expression fold change in test [2] (Fgf4 expression, at 7 µM) is 1.15; in test [2] (at 33 µM) it was 1.07 (inactive). In addition, the cell viability change % (negative = cytotoxic) in test [4] is -1.11% (inactive). In addition, the activity change, negative = inhibition in test [5] is -41.9% (inactive); in test [6] it was -15.3% (inactive).

With `CCc1c(C)sc(NC(=O)c2cccs2)c1C(N)=O`, the fold change in test [1] (Ring1 fold increase, at 7 µM) was 1.31; in test [1] (at 33 µM) it was 0.944 (inactive); in test [3] (Bmi1 de-repression, at 7 µM), 1.35; in test [3] (at 33 µM) it was 1.67 (inactive). Further, the Fgf4 expression fold change was 1.09 in test [2] (Fgf4 expression, at 7 µM) and 1.11 (inactive) in test [2] (at 33 µM). The cell viability change % (negative = cytotoxic) in test [4] was -14% (inactive). In addition, the activity change, negative = inhibition in test [5] is -29% (inactive); in test [6], -22.2% (inactive).
